Results from PubChem BioAssay.
Active and inactive are the calls of the source.

What was measured:
[1] = system: Plasmodium falciparum Sir2 (PF13_0152, Sir2A); test: Plasmodium falciparum Sir2A binding compounds – biochemical, small-molecule microarray, 635 nm fluorescence, primary screen (AID 1098); details: fluorescence 635 nm, higher = more signal;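 also: score merges spot fluorescence intensity with its signal-to-noise ratio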
[2] = probe aDKK1 binding to arrayed compounds – biochemical, biotinylated probe, 635/667 nm fluorescence, primary screen (AID 1099); details: small-molecule microarray, higher = more signal;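 also: score merges 667nm spot fluorescence with signal to noise across triplicate slides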
[3] = probe aCHRDL2 binding to arrayed compounds – biochemical, biotinylated probe, 635/667 nm fluorescence, primary screen (AID 1100); details: small-molecule microarray, higher = more signal
[4] = change in splice reporter luminescence, either direction, cell-based, HEK293, spliceosome inhibition project, primary screen (AID 1101); details: HEK293 splicing luciferase reporter, 24 h, higher = more signal, called active from +8 up or from −8 down;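 also: HEK293 cells carrying a splicing-competent luciferase reporter gene; test concentration not given here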
[5] = target: Fibroblast growth factor 10 (Homo sapiens) (UniProt O15520); test: compounds binding fibroblast growth factor 10 – biochemical, small-molecule microarray, 635 nm fluorescence, primary screen (AID 1102); details: FGF10 binding, fluorescence 635 nm, higher = more signal
Fibroblast growth factor 10 (Homo sapiens), sequence (O15520 whole entry, looked up): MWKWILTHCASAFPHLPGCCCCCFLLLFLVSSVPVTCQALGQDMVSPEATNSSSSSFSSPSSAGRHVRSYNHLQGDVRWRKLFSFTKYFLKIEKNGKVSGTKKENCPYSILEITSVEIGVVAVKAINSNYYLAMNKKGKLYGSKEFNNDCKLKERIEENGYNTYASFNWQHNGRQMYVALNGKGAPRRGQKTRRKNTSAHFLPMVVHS

[6] = system: glycogen synthase kinase-3 (GSK3A per assay name; protocol says GSK3B); test: compounds binding glycogen synthase kinase-3 – biochemical, small-molecule microarray, 635 nm fluorescence, GSK3A, primary screen (AID 1103); details: fluorescence 635 nm, higher = more signal; also: the record names both GSK3A and GSK3B
[7] = target: Epidermal growth factor receptor (Homo sapiens) (UniProt P00533); test: compounds binding epidermal growth factor receptor – biochemical, small-molecule microarray, 635 nm fluorescence, primary screen (AID 1104); details: EGFR binding, higher = more signal;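 also: score merges 667 nm emission intensity with spot signal to noise over triplicate slides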
Epidermal growth factor receptor (Homo sapiens), sequence (P00533 whole entry, looked up): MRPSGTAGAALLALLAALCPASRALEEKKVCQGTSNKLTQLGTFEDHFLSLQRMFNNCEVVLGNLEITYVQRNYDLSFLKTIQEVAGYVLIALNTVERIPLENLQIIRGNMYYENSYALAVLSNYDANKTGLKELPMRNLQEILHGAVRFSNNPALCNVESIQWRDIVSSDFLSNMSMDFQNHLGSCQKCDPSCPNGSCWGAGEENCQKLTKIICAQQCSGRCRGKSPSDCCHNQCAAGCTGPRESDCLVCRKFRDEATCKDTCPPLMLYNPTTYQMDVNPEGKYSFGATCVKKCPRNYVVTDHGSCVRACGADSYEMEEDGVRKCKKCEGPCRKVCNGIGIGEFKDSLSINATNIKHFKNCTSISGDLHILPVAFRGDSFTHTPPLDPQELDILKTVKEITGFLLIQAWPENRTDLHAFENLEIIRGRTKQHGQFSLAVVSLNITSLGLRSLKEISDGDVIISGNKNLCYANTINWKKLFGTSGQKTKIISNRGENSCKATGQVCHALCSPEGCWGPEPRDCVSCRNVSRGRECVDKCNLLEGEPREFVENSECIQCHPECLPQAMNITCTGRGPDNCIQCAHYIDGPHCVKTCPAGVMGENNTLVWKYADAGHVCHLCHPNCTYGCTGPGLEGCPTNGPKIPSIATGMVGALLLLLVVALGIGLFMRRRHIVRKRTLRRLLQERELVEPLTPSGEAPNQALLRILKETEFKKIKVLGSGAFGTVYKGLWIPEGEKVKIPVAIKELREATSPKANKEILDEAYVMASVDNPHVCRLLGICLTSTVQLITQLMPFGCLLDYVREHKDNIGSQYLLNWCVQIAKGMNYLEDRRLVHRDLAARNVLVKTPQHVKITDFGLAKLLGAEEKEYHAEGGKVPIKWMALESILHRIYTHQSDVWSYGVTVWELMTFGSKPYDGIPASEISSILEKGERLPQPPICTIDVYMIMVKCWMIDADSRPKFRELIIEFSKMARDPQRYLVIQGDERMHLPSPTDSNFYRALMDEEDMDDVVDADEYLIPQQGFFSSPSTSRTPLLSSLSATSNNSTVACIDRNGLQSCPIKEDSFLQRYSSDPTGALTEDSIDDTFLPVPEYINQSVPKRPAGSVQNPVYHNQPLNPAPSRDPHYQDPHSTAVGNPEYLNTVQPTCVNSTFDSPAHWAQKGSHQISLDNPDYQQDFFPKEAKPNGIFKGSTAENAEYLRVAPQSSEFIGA

[8] = target: Follistatin-related protein 3 (Homo sapiens) (UniProt O95633); test: compounds binding follistatin-related protein 3 – biochemical, small-molecule microarray, 635 nm fluorescence, primary screen (AID 1105); details: FSTL3 binding, higher = more signal;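 also: score merges emission near 667 nm and signal to noise per printed spot across three slides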
Follistatin-related protein 3 (Homo sapiens), sequence (O95633 whole entry, looked up): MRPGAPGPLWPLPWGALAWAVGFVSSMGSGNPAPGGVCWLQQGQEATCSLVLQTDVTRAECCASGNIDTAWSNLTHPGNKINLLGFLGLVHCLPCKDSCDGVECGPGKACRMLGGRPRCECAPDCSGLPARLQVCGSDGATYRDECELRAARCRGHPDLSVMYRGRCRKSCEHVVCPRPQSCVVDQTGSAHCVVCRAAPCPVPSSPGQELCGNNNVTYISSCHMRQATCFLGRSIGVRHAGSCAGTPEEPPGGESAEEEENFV

[9] = target: Dickkopf-related protein 1 (Homo sapiens) (UniProt O94907); test: small molecules binding DKK1 protein – biochemical, small-molecule microarray, 635 nm fluorescence scan, primary screen (AID 1106); details: higher = more signal;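 also: score merges emission near 667 nm with signal to noise over three replicate slides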
Dickkopf-related protein 1 (Homo sapiens), sequence (O94907 whole entry, looked up): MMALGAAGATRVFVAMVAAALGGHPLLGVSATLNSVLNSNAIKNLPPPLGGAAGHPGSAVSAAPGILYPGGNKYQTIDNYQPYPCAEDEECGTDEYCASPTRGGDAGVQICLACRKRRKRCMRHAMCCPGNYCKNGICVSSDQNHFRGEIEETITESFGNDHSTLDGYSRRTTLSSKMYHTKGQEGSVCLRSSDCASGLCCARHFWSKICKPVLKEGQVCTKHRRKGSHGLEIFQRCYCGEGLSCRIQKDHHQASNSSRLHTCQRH

[10] = system: Inhibin beta A chain (activin A); test: small molecules binding activin A – biochemical, small-molecule microarray, 635 nm fluorescence scan, primary screen (AID 1107); details: INHBA, higher = more signal;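 also: mouse activin A protein probed at 4.33 µg/mL on printed slides; score merges bound-protein fluorescence near 667 nm with spot signal-to-noise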
[11] = system: Human papillomavirus type 1a protein E7 (residues 44-93); test: small molecules binding HPV E7 44-93 – biochemical, small-molecule microarray, residues 44-93, 635 nm fluorescence, primary screen (AID 1108); details: fluorescence 635 nm, higher = more signal;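 also: E7 fragment applied at 1 µg/mL in TBST for 1 h at 4 C; score combines spot fluorescence with its signal to noise ratio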
[12] = hepatitis C replication reporter changes, two-sided – Huh7 cells, luciferase reporter, HCV replication inhibitor project, primary screen (AID 1109); details: Huh7 HCV replicon luciferase reporter, 48 h; higher = more signal;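 also: huh7 hepatoma cells harbouring a luciferase neomycin HCV replicon reporter; luciferase luminescence as measure of HCV replicon replication; test concentration not given here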
[13] = target: Left-right determination factor 2 (Homo sapiens) (UniProt O00292); test: small molecules binding LEFTY2 protein – biochemical, small-molecule microarray, 635 nm fluorescence scan, primary screen (AID 1110); details: higher = more signal
Left-right determination factor 2 (Homo sapiens), sequence (O00292 whole entry, looked up): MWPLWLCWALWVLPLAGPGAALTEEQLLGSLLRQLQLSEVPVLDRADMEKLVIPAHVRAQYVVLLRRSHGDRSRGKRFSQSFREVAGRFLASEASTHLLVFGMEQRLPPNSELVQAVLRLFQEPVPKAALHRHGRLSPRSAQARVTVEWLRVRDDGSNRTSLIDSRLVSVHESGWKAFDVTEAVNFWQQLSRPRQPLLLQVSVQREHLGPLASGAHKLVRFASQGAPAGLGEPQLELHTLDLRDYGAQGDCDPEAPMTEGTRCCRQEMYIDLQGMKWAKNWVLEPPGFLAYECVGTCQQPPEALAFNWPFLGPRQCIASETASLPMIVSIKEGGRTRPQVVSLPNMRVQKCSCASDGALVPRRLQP

[14] = target: Calmodulin-1 (Homo sapiens) (UniProt P0DP23); test: small molecules binding calmodulin-1 with EGTA – biochemical, small-molecule microarray, Cy5-labelled CALM1, profiling panel (AID 1111); details: Cy5-CALM1 binding fluorescence, higher = more signal;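 also: labelled calmodulin applied in Tris saline Tween buffer holding calcium plus EGTA and DTT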
[15] = target: Calmodulin-1 (Homo sapiens) (UniProt P0DP23); test: small molecules binding Ca-loaded calmodulin-1 – biochemical, small-molecule microarray, Cy5-labelled CALM1, plus calcium, artefact control for SMM control-protein annotation, profiling panel (AID 1112); details: Cy5-CALM1 binding fluorescence, higher = more signal;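 also: score merges spot fluorescence with signal to noise from triplicate slides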
[16] = probe aWnt5a binding to arrayed compounds – biochemical, biotinylated probe, 635/667 nm fluorescence, primary screen (AID 1113); details: small-molecule microarray, higher = more signal;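 also: score merges 667 nm fluorescence intensity with signal-to-noise per printed feature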
[17] = probe aShh binding to arrayed compounds – biochemical, biotinylated probe, 635/667 nm fluorescence, primary screen (AID 1114); details: small-molecule microarray, higher = more signal;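 also: probe is biotin-labelled aShh protein from a stem cell growth factor screen; measures binding of labelled protein to compounds printed on the slide; score merges feature fluorescence at 667 nm with signal-to-noise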
[18] = probe aNog binding to arrayed compounds – biochemical, biotinylated probe, 635/667 nm fluorescence, primary screen (AID 1115); details: small-molecule microarray, higher = more signal;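 also: probe is biotinylated aNog protein used at 0.15 µg/mL for 1 h at 4 C; z-score combines 667 nm fluorescence of each spot with its signal to noise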
[19] = target: Torsin-1A-interacting protein 1 (Homo sapiens) (UniProt Q5JTV8); test: compound microarray binding of lysate hLAP1 – cell lysate, small-molecule microarray, COS7 lysate, 635/667 nm fluorescence, primary screen (AID 1116); details: 635 nm fluorescence, higher = more signal
Torsin-1A-interacting protein 1 (Homo sapiens), sequence (Q5JTV8 whole entry, looked up): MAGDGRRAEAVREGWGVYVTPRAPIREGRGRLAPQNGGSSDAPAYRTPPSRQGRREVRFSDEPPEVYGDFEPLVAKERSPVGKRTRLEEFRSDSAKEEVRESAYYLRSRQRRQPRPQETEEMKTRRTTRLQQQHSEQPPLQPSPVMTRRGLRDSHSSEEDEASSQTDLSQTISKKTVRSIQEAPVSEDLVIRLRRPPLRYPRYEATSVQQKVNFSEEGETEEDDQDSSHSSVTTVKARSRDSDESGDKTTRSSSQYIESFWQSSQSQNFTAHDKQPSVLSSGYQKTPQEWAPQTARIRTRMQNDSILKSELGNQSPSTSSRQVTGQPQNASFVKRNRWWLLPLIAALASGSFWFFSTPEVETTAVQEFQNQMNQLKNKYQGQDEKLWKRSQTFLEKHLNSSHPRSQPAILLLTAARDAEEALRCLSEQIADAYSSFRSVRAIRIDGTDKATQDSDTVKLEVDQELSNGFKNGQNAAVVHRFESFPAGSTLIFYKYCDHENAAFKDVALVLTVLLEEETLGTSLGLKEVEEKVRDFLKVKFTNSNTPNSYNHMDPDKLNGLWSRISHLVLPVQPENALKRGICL

[20] = target: Alpha-bungarotoxin (Bungarus multicinctus) (UniProt P60615); test: compounds binding labelled alpha-BTX control protein – biochemical, small-molecule microarray, Alexa647 label, 635/667 nm fluorescence, artefact control for SMM control protein annotation, profiling panel (AID 1117); details: alpha-BTX-A647 binding fluorescence, higher = more signal
Alpha-bungarotoxin (Bungarus multicinctus), sequence (P60615 whole entry, looked up): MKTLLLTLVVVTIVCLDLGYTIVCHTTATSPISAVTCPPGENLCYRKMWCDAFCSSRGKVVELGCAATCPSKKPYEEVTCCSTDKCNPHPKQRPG

SMILES	composite z-score [1]	composite z-score [2]	composite z-score [3]	z-score [4]	composite z-score [5]	composite z-score [6]	composite z-score [7]	composite z-score [8]	composite z-score [9]	composite z-score [10]	composite z-score [11]	z-score [12]	composite z-score [13]	composite z-score [14]	composite z-score [15]	composite z-score [16]	composite z-score [17]	composite z-score [18]	composite z-score [19]	composite z-score [20]
CO[C@@H]1COC(=O)CC=C[C@H](C)COC(=O)[C@H](Cc2ccccc2)NC(=O)CC=C[C@H]1C	0.534	-1.19	-1.74	-0.912 (inactive)	0.472	0.622	1.03	1.25	2.22	1.36	-0.416	1.06	1.31	-1.59	-2.38	-0.288	0.0048	-0.547	-0.0955	-1.36
COc1ccc([C@H]2C[C@H]3C(Br)=C[C@]2(OC)C(=O)[C@]32CO2)cc1	0.488	-0.0499	0.348	1.49 (inactive)	1.05	0.083	-0.0387	-0.0092	0.239	0.504	-0.681	-2.26	0.219	-0.408	-0.668	-0.113	-0.0769	-0.176	0.42	-0.268
COc1ccc(C(=O)Nc2ccc(CN3C(=O)[C@]4(O[C@H](CCn5cc(CCO)nn5)[C@@H]([Si](C)(C)c5ccc(OC)cc5)[C@@H]4C)c4ccccc43)cc2)cc1	0.814	0.3	0.589	5.66 (inactive)	0.898	1.03	0.958	-0.106	-0.0456	1.11	1.05	-5.06	0.465	0.62	-0.0683	0.0857	0.199	-0.363	0.793	1.31
C[N+](C)(C)CCCC[C@@H]1NC(=O)[C@H]2C[C@@H](C(=O)NCc3ccc(F)cc3)[C@@H](c3cccc(OCCO)c3)N2C1=O	0.459	0.0243	0.479	-0.178 (inactive)	0.988	0.519	0.139	0.954	0.885	-0.7	0.276	0.328	0.503	0.884	0.869	-0.0522	-0.0904	0.0519	1.42	1.15
C=CCN(C(=O)C1N(c2ccc(CCO)cc2)C(=O)C2C(C(=O)O)C3C=CC21O3)C(C)(C)C (stereo not given)	1.86	-0.214	1.24	-1.32 (inactive)	-1.86	-0.723	-3.08	-2.73	-4.35	-1.06	-0.266	0.333	-2.38	-0.428	0.966	-0.287	-0.27	-0.219	1.71	-2.69
